The full ranking holds about 33,000 sequences; the median of “E-score (-0.5 to 0.5)” is about -0.017, and the highest 2% start at about 0.3. Only a selection was taken, and the highest values are over-represented in it overall.
The sequences below were run against T1, Sut1 (UniProt P53032) (assay: PBM E-score (8-mer binding enrichment) (E-score (-0.5 to 0.5)); higher = stronger / more preferred TF binding). Details: protein concentration: 200 nM; construct: GST-full length.
T1 sequence: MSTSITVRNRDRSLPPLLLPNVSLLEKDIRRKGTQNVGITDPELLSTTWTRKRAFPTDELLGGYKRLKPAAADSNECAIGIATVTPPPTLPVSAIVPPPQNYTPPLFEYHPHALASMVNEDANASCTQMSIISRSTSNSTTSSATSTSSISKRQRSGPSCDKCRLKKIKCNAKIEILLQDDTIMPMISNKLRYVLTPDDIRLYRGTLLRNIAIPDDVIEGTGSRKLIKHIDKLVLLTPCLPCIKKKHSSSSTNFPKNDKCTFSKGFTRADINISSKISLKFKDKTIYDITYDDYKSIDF
Method: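 Universal 'all 10-mer' protein binding microarrays (Agilent AMADID 015681) probed with GST-tagged S. cerevisiae TFs (full-length or DBD) made by in vitro transcription/translation (PURExpress), about 100-200 nM. Bound TF was detected with fluorescent anti-GST. Each ungapped 8-mer (which stands for itself and its reverse complement) is scored by the PBM enrichment score (E-score), a modified Wilcoxon-Mann-Whitney statistic from -0.5 to +0.5, computed with the Universal PBM Analysis Suite. Scale: above 0.35 generally sequence-specific binding.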

Sequence	PBM E-score
GAGTTCAA	0.152
AATCCGGC	-0.0834
CAAAGTAC	0.0285
AACTCTGT	-0.0734
CCAAGTTC	-0.107
ATTTTATC	0.321
TCCGTCCA	0.316
CCCCGGAG	0.454
ACCCGGAG	0.416
TAAACGGA	0.321
AAGAGATC	-0.168
AATTCCGC	0.192
ATTAAATA	0.315
ATCCGTGC	0.0778
ATAATTTA	0.337
CACGGAGG	0.0312
ACTAAAAA	0.353
CATCGGGG	-0.00411
GTCTCCAA	-0.0301
GTTATATA	0.286
ACGCTAAC	-0.22
GTTAAAGA	0.0511
CAAGATTA	0.132
CGCGCCTC	0.0917
ACGGACTG	0.22

Sequence	PBM E-score
TGCCTAAA	-0.00993
CAAGCGGC	-0.0127
CTCATTAA	0.119
ATCATTAG	0.0427
ACCCATGA	-0.124
CTAAATTA	0.24
AACATGGG	-0.00269
CGAGCTCG	-0.0197
CGGGGCTC	0.0261
GGGAATAC	-0.0577
AAATTATG	0.175
CCGGAAAC	0.245
GGTCCGCA	0.241
AAGATAAA	0.199
GGCGTTGA	-0.134
TCCCCGAA	0.228
ACGTATTC	-0.0472
AACGGAAA	0.327
CCCGTGCC	-0.126
TAATAAAA	0.332
CACGGAGA	0.355
ATACGCTG	0.025
AGACCGCA	-0.0648
AATATACA	0.29
CGCCGGGA	-0.203

Sequence	PBM E-score
GATATATC	0.183
ATCTCCCA	-0.155
ACTTGCCT	-0.0394
ATCGGAAT	0.352
ATATTATA	0.249
GACCGTAA	-0.0628
GCCGAACA	0.126
ACTGAGAC	0.00875
CAAACTAA	0.276
AAATTTAG	0.254
AGTTAGCC	0.177
AACGGAGA	0.359
ATCCTTCG	0.0447
AGGACTCA	-0.114
ACATTATC	0.102
GACTCCTC	0.0705
AAATATAC	0.217
AACCGGCC	-0.0986
CGACTTTA	0.166
CACGGAGC	0.354
ACTACAAC	0.266
AAAACTCC	0.356
GCTCGGCC	-0.204
CGGGCCCA	-0.109
GAAACTAC	0.145

Sequence	PBM E-score
CAACGCAA	0.111
AGCCGGAA	0.233
AAGCATTC	0.0319
CAGGAGTC	0.0824
CCAAGACC	-0.261
AGCGGTAT	0.0737
TGTCGGAA	0.218
CTGGAGCC	-0.204
CATGCAGA	-0.15
GTCCCCGA	0.066
ATTCTACC	0.0903
CATTCCGA	0.25
ATACAAAG	0.119
AAAATGAT	0.342
CACCGGAC	0.409
AGCCTTCG	-0.203
AATATAGC	0.0924
AGCAGTTC	0.0132
ACCCAACG	-0.0276
ATAATTAA	0.314
ACGGTCTA	-0.0922
GCATCGTA	-0.0143
ACAAACAC	0.185
CTATTTAA	0.188
TACTCGCA	0.0383

Sequence	PBM E-score
CAAACTCC	0.356
GTAAACGA	-0.0179
AGCCACTG	-0.0195
CCAACTCA	-0.0222
TCGGACAA	0.367
AGTGGCAT	-0.231
AATCCGCT	-0.0383
AATCCGAA	0.159
GAGTCCAC	-0.108
CTAACTCC	0.221
TACGGACA	0.282
CAGAGAAC	-0.299
TAACCGCA	0.0567
AATAAATT	0.237
CTAGGCCA	-0.145
GTATCGGA	0.281
ATGTCCGG	0.451
AAGCGCAC	0.00639
TCCGAACA	0.399
ACTCCTGC	0.0597
AATCCGTC	0.0795
ATATCGGG	-0.0571
ATTGAAAA	0.213
CCGATAAG	0.111
GAAATTAA	0.333

Sequence	PBM E-score
CTTAAAGC	-0.0652
GCTCGGAC	0.365
GAAACGCA	0.026
TGAATTCA	0.0862
ATATACAA	0.256
CAAGTCAG	-0.0539
CCATCGGA	0.255
CTGCCCAG	-0.222
CACCGAGA	-0.0582
GTCCGATA	0.362
CAGACGAA	0.298
ATTTTACC	0.352
AATTCGGA	0.396
AGCAATTG	0.175
TAAAAACA	0.188
ATAATAAA	0.339
GGAACTAC	-0.062
AGGTCGGA	0.316
AAGCACGC	-0.122
CAGATGGG	-0.192
CTCCGATC	0.38
TCCGGAGA	0.409
AAACGGAA	0.331
CTCCTCCA	-0.147
ATGACAAT	0.198

Sequence	PBM E-score
GAGGAGTA	-0.0389
GATCCGGA	0.324
ATGACTGC	0.00267
CGGAATTC	0.323
CCGACAAG	0.115
AACTAGGA	0.0329
CTCGGACC	0.368
ATGTTGGC	-0.0785
CCGGAATA	0.294
ACGGAAAG	0.25
ACCCCCGG	-0.0829
AGTCTCTG	-0.12
GGGACCTA	0.0551
CTTCACTA	0.252
TACAACAA	0.286
CCTTGCAG	-0.143
AAGCCATC	0.0153
GTCTCCGA	0.338
GATAATAA	0.234
AATTCCAT	0.0698
AAATTATC	0.281
CACTTATA	0.0975
CCGCGGAC	0.274
CTCGTTCA	-0.205
CTCCGCAG	0.364

Sequence	PBM E-score
CCTTCAGA	-0.0889
CAGCTCCG	0.461
CCTCGGAA	0.215
CATGGGTC	-0.185
CCCCCGGA	0.0624
GTAGCAGA	0.0197
CGTCGGAC	0.247
TATGATAA	0.233
AATTTCCG	0.257
GGGAGCTA	-0.176
CCAGGGTC	-0.265
ACCGTGAA	0.00123
AACCTTGA	0.116
ATCGGAGC	0.358
GACACCCA	-0.118
GATGGTGC	-0.409
GAATATTA	0.255
AATATACT	0.277
CCACGGAG	0.365
ACCGGACC	0.364
AATCCGGG	0.103
ACCAAACC	0.0288
CATTCGGA	0.392
ATCGGCGC	-0.0591
AAGTCTGA	-0.193

Sequence	PBM E-score
AATAGAGC	0.0828
CGACCTGA	-0.184
ATTGAGTG	0.0241
CGATTCCC	-0.0189
CCGCTCAA	-0.078
ATCGACCC	0.0935
TCTTTTCA	0.178
GACTCGGA	0.33
CACTAAGG	-0.146
AAGTTCTA	0.0927
AGTGCATG	-0.0963
ACCCCGGA	0.426
CGTCCTTA	-0.176
ATCCGGAC	0.362
CGTTATAA	0.135
TGATAAAA	0.283
CCCTCCGC	-0.318
CTCTCAGA	-0.139
ACAGTCAC	-0.176
CGGACTCC	0.475
ATGCCATC	0.0993
CCATATAG	-0.0893
ATCGGACC	0.353
CTGCGGAC	0.165
AACCGAGA	0.195

Sequence	PBM E-score
AGTCCGGA	0.487
CGAGGGTC	-0.194
AGGACATC	0.0505
AGTCCGGG	0.485
GACTCCGA	0.486
TAGTCCCA	-0.21
GGACGTAA	-0.136
CTCCGTAC	0.331
ACACAACA	0.128
AACGCTGT	-0.0573
GCTCCGCA	0.227
CGGAGTAG	0.49
CTACCCAG	-0.18
GCGGAACA	-0.11
TATAAATA	0.343
ACCAAACT	-0.0181
CCACCGGA	0.362
CACTCCAC	-0.0759
GCCCGAAA	0.111
CGATCGGA	0.246
ATTCCGCG	0.18
CCCAAGGC	-0.0767
GAGCCACC	-0.264
CGAAATAC	0.215
ATTTAACC	0.154

Sequence	PBM E-score
GCCCGGAA	0.244
GACGGAGC	0.231
ATCCGTTC	0.147
AGTCCTGC	-0.19
AGTGTATG	0.14
CGAGAGCC	-0.161
GACCGGAC	0.364
ATACCGGC	-0.0331
ATAGTGGG	-0.0539
ACCGGTAA	-0.0335
AATCCCAG	0.0474
CGATTTCA	0.0969
AATACAAA	0.348
CAATTCCA	-0.032
AGAAATTC	0.126
GCCGGCGA	0.0246
CAAGTTTA	0.0197
ACCAGAGT	-0.256
AAATTATA	0.351
CAACGGAA	0.25
CAAAATTC	0.308
ACACTCGG	0.00116
AACCCGAG	0.0811
CTTAAAGA	0.111
GGTCCGTA	0.253

Sequence	PBM E-score
GAACCGGC	-0.0738
CAATAAAA	0.136
AAGCTTAT	0.0714
CATATTAA	0.183
GGTTTATA	0.0479
GTCCGGAA	0.402
CGAGAATC	0.0357
CCTCGGCG	-0.0382
GAGGCTCC	0.0186
ATTCCGGA	0.42
CGGAGCGC	0.118
AGCCTTTG	-0.165
ATCTCCCG	-0.0416
CTAAATAG	0.0251
AATACGGA	0.286
GAATTCGA	0.0801
TCATTCCA	0.0304
GATGCTCC	0.17
GAATAAAA	0.242
TGTCTCAA	-0.115
CAGTCCGC	0.196
AAACGCGC	-0.123
ACCACTCA	-0.156
CGCCCTTC	-0.0609
CTCCGTAA	0.328

Sequence	PBM E-score
AGTTTTAA	0.341
GATAAATC	0.26
CGACACTC	0.0434
ACCAAAGG	-0.0819
GCCCGGAC	0.328
ATAATTAC	0.283
CGAGTCCA	-0.139
CATCTAAA	0.0229
GCAGGTAC	-0.132
GTCCGAGA	0.428
GTTTAAAA	0.19
CCATCAGA	-0.213
TACGCGTA	-0.0808
CACCGAAC	-0.0118
AATTATTC	0.317
ATTATAAT	0.378
AGCCTACG	-0.109
GGCCGTTA	0.137
GACCCGGA	0.204
AGGTTAGG	-0.0421
AGCCGGAG	0.371
CAACCCGG	-0.157
ACTCCGTA	0.478
GATTTCAA	0.147
AAGTCCGT	0.487

Sequence	PBM E-score
GAGACGAA	-0.0447
AATCCGTG	-0.153
CCGGATAA	0.285
TCACCGAA	0.155
GATCCGTA	-0.02
AACTATCT	0.0634
CAGGTGGC	-0.219
AAAATTAA	0.221
TACCGGGA	0.229
AAACAAAG	0.322
ATAACGGG	0.0139
ACCCCCGA	-0.118
CATATATC	-0.0165
CTATATAA	0.158
AGGACCTA	-0.0435
CACCGTGC	-0.263
CGGATGCA	-0.0215
AATCTGGT	0.047
CATCGGAC	0.37
ATCCGGTG	0.0918
GAGGATCA	-0.09
CGAAGTCA	-0.081

From the supplement of paper PMC3334620
